Experimental data taken from PubChem BioAssay (Tox21).
Inconclusive results are not listed. Entries that show only a call come without a potency. Calls of active or inactive are those of the source. Calls come from the whole dose curve.

Biological target: Thyrotropin receptor (Homo sapiens) (UniProt P16473)
Assay: qHTS assay to identify small molecule antagonists of the thyroid stimulating hormone receptor (TSHR) signaling pathway (AID 1259385); note: nearly all actives have a fitted effect of over 20% in size
Conditions: TSHR-HEK293 cAMP HTRF, TSH-stimulated antagonist mode; series mostly up to 92.4 µM
Description: U.S. Tox21 Program National Center for Advancing Translational Sciences [NCATS] NIH Chemical Genomics Center [NCGC] U.S. Environmental Protection Agency [EPA] National Institutes of Environmental Health Sciences [NIEHS] National Toxicology Program [NTP] U.S. Food and Drug Administration [FDA] Tox21 Assay Overview: TSHR is the receptor for thyrotropin (thyroid stimulating hormone or TSH), a member of the glycoprotein hormone family. TSH is released by the anterior pituitary gland and is the main regulator of thyroid gland growth and development. Upon binding circulating thyrotropin, a G-protein signal cascade activates adenylyl cyclase and […] cAMP concentration is increased. cAMP is a key second messenger involved extensively in cellular signal transduction pathways associated with the majority of G-protein coupled receptors (GPCRs). The activation of these GPCRs by neurotransmitters, lipids, nucleotides, peptides and hormones results in the activation or the inhibition of plasma membrane-bound adenylate cyclase through heterotrimeric G-proteins. A cell-based TSHR assay can be used to screen chemical compounds that modulate TSHR either in agonist or antagonist mode.
Tox21 Assay Protocol Summary: TSHR-Hek293 cells were dispensed at 800 cells/4uL/well in 1536-well white plates using a Multidrop dispenser. After the assay plates were incubated at a 37C/5% CO2 incubator for 18 hrs, 23 nL of compounds dissolved in DMSO, positive controls or DMSO only was transferred to the assay plate by a pin tool, followed by 1 ul medium containing Ro20-1724. For the antagonist mode screening, 1 uL of TSH was added on the top of the cell/compound mixtures to achieve a final agonist concentration of 1.5 ng/mL. After 30 min of incubation at room temperature, 2.5 ul/well of cAMP-d2 and 2.5 ul/well of anti-cAMP-cryptate were added respectively into the assay plates using a Flying Reagent Dispenser. The plates were incubated at room temperature for 1 hr. The fluorescence intensity in the plates was measured using an Envision plate reader. Each test compound was measured at 15 concentrations and in triplicates.
Potency is the fitted concentration of half-maximal effect.

Sequence of Thyrotropin receptor (Homo sapiens) (P16473 whole entry, looked up): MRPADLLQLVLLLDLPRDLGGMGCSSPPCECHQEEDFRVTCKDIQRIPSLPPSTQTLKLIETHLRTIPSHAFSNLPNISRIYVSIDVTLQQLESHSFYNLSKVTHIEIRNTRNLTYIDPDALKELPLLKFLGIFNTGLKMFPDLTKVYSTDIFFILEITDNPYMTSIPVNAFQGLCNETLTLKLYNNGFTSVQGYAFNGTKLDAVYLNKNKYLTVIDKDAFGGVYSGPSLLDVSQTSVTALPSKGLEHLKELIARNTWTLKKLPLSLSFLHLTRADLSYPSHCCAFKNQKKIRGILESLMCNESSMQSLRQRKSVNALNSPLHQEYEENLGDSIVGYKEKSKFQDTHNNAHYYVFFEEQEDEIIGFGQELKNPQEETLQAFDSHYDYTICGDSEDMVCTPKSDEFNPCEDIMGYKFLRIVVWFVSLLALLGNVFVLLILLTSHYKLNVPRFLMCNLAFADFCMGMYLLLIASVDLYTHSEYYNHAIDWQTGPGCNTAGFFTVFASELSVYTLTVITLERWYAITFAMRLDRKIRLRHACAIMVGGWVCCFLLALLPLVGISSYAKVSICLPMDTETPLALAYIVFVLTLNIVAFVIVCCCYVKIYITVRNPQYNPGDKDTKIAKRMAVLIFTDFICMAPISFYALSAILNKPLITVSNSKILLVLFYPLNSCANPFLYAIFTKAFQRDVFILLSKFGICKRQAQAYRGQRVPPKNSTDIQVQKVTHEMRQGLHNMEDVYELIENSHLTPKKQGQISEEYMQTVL

Question: With `CCC[CH2][Sn]([CH2]CCC)([O]C(C)=O)[O]C(C)=O` as the molecule, how does the Potency read?
Answer: The Potency was “inactive”.

Question: How did the Potency turn out when `CCN1CCC2(CC1)COc1cc3c(cc12)N(C(=O)c1ccc(-c2ccc(-c4nnc(C)o4)cc2C)cc1)CC3` was run?
Answer: The Potency was 63.3 µM (active).

Question: For `C[N+]1(C)[C@@H]2CC[C@H]1CC(OC(=O)C(CO)c1ccccc1)C2` (stereo not given in full), which Potency is on record?
Answer: The Potency was “inactive”.

Question: `N#CC(C#N)=NNc1cccc(Cl)c1` was tested. Which Potency did it give?
Answer: Its Potency is “inactive”.

Question: Which Potency does the source give for `CCOP(=O)(OCC)Oc1cc(C)nc(C(C)C)n1` here?
Answer: The Potency was “inactive”.

Question: For `N#Cc1c[nH]cc1-c1cccc2c1OC(F)(F)O2`, which Potency is on record?
Answer: The Potency was “inactive”.

Question: Which Potency does the source give for `Nc1ccccc1-c1ccccc1` here?
Answer: Its Potency is “inactive”.

Question: For `COCCC#N`, which Potency is on record?
Answer: Its Potency is “inactive”.

Question: With `Oc1ccc2[nH]cc(CCCCN3CC=C(c4ccccc4)CC3)c2c1` as the molecule, how does the Potency read?
Answer: Its Potency is “inactive”.

Question: With `CCCCCCC[CH2][Sn]([Cl])([Cl])[CH2]CCCCCCC` as the molecule, how does the Potency read?
Answer: The Potency was “inactive”.

Question: Which Potency does the source give for `O=P(Cl)(Cl)Cl` here?
Answer: Its Potency is “inactive”.

Question: For `Cc1cccc(Cc2cnc[nH]2)c1C`, which Potency is on record?
Answer: The Potency was “inactive”.

Question: `O=S1OCC2C(CO1)C1(Cl)C(Cl)=C(Cl)C2(Cl)C1(Cl)Cl` (stereo not given) was tested. Which Potency did it give?
Answer: The Potency was “inactive”.

Question: For `CC[C@]1(O)CC[C@H]2[C@@H]3CCC4=CCCC[C@@H]4[C@H]3CC[C@@]21C`, which Potency is on record?
Answer: The Potency was “inactive”.

Question: For `CC1CN1` (stereo not given), which Potency is on record?
Answer: The Potency was “inactive”.

Question: Which Potency does the source give for `CN=C=O` here?
Answer: The Potency was “inactive”.

Question: `CC(C)C(Br)C(=O)NC(N)=O` (stereo not given) was tested. Which Potency did it give?
Answer: The Potency was “inactive”.

Question: With `c1ccc2c(c1)cc1ccc3cccc4ccc2c1c34` as the molecule, how does the Potency read?
Answer: The Potency was “inactive”.

Question: Which Potency does the source give for `CNC(C)(C)Cc1ccccc1` here?
Answer: The Potency was “inactive”.

Question: Which Potency does the source give for `CCC[CH2][Sn]([CH2]CCC)([CH2]CCC)[CH2]CCC` here?
Answer: Its Potency is “inactive”.

Question: `Oc1ccc(Cl)c(Cl)c1` was tested. Which Potency did it give?
Answer: Its Potency is “inactive”.

Question: `CCCCCON=O` was tested. Which Potency did it give?
Answer: Its Potency is “inactive”.

Question: How did the Potency turn out when `CN1C2CCC(C)(C)C1CC(OC(=O)C(O)(c1cccs1)c1cccs1)C2` (stereo not given) was run?
Answer: Its Potency is “inactive”.

Question: How did the Potency turn out when `CC1CCCC1` was run?
Answer: Its Potency is “inactive”.

Question: `CCC(C)c1cccc(C(C)CC)c1O` (stereo not given) was tested. Which Potency did it give?
Answer: The Potency was “inactive”.

Question: With `O=c1c2ccccc2c(=O)c2c1cc(Cl)c1[nH]c3c([nH]c12)c(Cl)cc1c(=O)c2ccccc2c(=O)c13` as the molecule, how does the Potency read?
Answer: Its Potency is “inactive”.

Question: Which Potency does the source give for `C[C@]12C/C(=C/O)C(=O)C[C@@H]1CC[C@@H]1[C@@H]2CC[C@@]2(C)[C@H]1CC[C@]2(C)O` here?
Answer: Its Potency is “inactive”.

Question: How did the Potency turn out when `CNC(=O)/C=C(\C)OP(=O)(OC)OC` was run?
Answer: Its Potency is “inactive”.

Question: `CC#C[C@]1(O)CC[C@H]2[C@@H]3C[C@H](C)C4=CC(=O)CC[C@]4(C)[C@H]3CC[C@@]21C` was tested. Which Potency did it give?
Answer: Its Potency is “inactive”.

Question: How did the Potency turn out when `CC(C)N(C(=O)CCl)c1ccccc1` was run?
Answer: Its Potency is “inactive”.

Question: Which Potency does the source give for `C[C@]12Cc3cn[nH]c3C[C@@H]1CC[C@@H]1[C@@H]2CC[C@@]2(C)[C@H]1CC[C@]2(C)O` here?
Answer: The Potency was “inactive”.

Question: How did the Potency turn out when `c1cc[n+]2c(c1)-c1cccc[n+]1CC2` was run?
Answer: The Potency was “inactive”.

Question: For `C=C(C)C(=O)[O][Sn]([CH2]CCC)([CH2]CCC)[CH2]CCC`, which Potency is on record?
Answer: Its Potency is 12.2 µM (active).

Question: For `[F][Sn]([c]1ccccc1)([c]1ccccc1)[c]1ccccc1`, which Potency is on record?
Answer: Its Potency is 15.4 µM (active).

Question: How did the Potency turn out when `CC[N+]1(CC)CCC(OC(=O)C(O)(c2ccccc2)c2ccccc2)C1` (stereo not given) was run?
Answer: The Potency was “inactive”.

Question: For `CCN(CC)CCN1C(=O)CN=C(c2ccccc2F)c2cc(Cl)ccc21`, which Potency is on record?
Answer: Its Potency is “inactive”.

Question: For `O=C(CCCCl)c1ccc(F)cc1`, which Potency is on record?
Answer: Its Potency is “inactive”.

Question: With `Cc1ccccc1OP(=O)(Oc1ccccc1C)Oc1ccccc1C` as the molecule, how does the Potency read?
Answer: The Potency was “inactive”.

Question: How did the Potency turn out when `C=CC(=C)C` was run?
Answer: The Potency was “inactive”.

Question: Which Potency does the source give for `Cc1nn(-c2cc(NS(C)(=O)=O)c(Cl)cc2Cl)c(=O)n1C(F)F` here?
Answer: Its Potency is “inactive”.
